# According to publication PMC4336329 (PLoS ONE, 2015):
# Screen size: about 310,000 compounds; about 14,000 (4.5%) showed an effect of 50% or more. Effects have a minus sign here. The sample as a whole holds a higher share of strong results than the screen did.
# Target: human ether-à-go-go-related gene (hERG) potassium channel (human, UniProt Q12809)
# Assay: primary screen, population patch clamp on CHO cells stably expressing hERG; higher = less effect of the substance
# 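Also: peak tail current of the secondary pulse compared with the same well before compound.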
# Sequence of human ether-à-go-go-related gene (hERG) potassium channel (Q12809 whole entry, looked up): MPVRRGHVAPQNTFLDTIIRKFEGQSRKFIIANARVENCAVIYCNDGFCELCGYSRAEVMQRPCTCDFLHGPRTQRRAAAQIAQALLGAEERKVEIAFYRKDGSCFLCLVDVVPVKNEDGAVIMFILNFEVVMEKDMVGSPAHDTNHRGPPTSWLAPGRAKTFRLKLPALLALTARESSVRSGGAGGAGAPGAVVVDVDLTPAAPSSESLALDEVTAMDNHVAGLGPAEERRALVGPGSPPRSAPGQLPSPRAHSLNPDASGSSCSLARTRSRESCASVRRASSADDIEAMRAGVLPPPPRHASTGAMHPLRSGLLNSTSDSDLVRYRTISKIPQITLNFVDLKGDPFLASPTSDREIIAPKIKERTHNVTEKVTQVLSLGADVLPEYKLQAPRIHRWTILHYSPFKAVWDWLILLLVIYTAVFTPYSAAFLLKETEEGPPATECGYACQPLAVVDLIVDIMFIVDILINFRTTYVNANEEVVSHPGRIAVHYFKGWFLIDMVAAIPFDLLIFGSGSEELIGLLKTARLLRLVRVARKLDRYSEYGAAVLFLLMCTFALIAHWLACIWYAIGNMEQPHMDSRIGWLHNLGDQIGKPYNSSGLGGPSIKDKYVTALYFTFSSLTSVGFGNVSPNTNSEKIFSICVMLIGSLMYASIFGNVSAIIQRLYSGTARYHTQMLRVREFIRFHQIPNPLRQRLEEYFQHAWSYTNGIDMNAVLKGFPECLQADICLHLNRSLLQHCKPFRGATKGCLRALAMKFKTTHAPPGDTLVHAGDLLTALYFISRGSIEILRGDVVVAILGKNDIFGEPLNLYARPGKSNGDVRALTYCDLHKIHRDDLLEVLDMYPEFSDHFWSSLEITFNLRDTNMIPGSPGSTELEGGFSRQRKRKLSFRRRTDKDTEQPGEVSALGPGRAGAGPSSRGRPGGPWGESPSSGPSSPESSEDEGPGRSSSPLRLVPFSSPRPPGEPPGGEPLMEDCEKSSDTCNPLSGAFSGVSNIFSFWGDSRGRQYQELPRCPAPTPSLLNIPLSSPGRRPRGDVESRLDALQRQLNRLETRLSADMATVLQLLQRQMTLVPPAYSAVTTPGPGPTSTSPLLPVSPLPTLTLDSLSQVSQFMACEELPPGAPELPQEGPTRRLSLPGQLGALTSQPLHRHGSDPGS
row,Compound,"hERG current change (%, negative = inhibition) at 10uM"
1,Cl.Oc1ccccc1Nc1nc(NCC2CCCO2)c2ccccc2n1 (centres unmarked),-67.5%
2,COc1ccc(Cl)cc1NC(=O)CSc1nnc(Cc2cccn2C)n1-c1ccc(F)cc1,-34.6%
3,CC(C)CC(=O)Nc1ccccc1-c1nnn(CC(=O)N2CCOCC2)n1,-2.78%
4,COc1ccc(OC)c(NC(=O)CN2CCC(C(=O)c3ccc(C)cc3)CC2)c1,-17.7%
5,COc1ccccc1N(CC(=O)NC1CCCC1)C(=O)CCC(=O)Nc1ccccn1,6.68%
6,c1ccc(-c2nc(N3CCCCCC3)c3ccccc3n2)nc1,-77.5%
7,CC1CC(C)CN(CCCOc2ccccc2[N+](=O)[O-])C1.O=C(O)C(=O)O (centres unmarked),-35.5%
8,COc1cc(Cl)c(C)cc1Nc1ncccn1,4.73%
9,Cc1nn(Cc2nnc(SCC(=O)Nc3cccc(C(F)(F)F)c3)n2C)c(C)c1[N+](=O)[O-],-57.7%
10,CCCn1c(NCc2ccc3c(c2)OCO3)nc2ccccc21,12.6%
11,CCCc1[nH]nc2c1C(c1ccsc1)C(C#N)=C(N)O2 (centres unmarked),-7.53%
12,CN(C(=S)NC(=O)/C=C/c1ccc(F)cc1)C1CCCCC1,4.54%
13,O=C(c1cc(-c2ccc(Cl)cc2Cl)on1)N1CCOCC1,-9.72%
14,CCN1CCCC1CNC(=O)c1cc(COc2ccc(C)c(C)c2)on1 (centres unmarked),-65.2%
15,CS(=O)(=O)c1ccc2nc(NC(=O)C3CC(=O)N(c4ccccc4)C3)sc2c1 (centres unmarked),-4.25%
16,CCSc1nsc(NC(=O)Nc2cccc(C(C)=O)c2)n1,10.5%
17,Cc1ccc(NCc2nnc(SCC(=O)N3CCCCC3)n2CC2CCCO2)c(C)c1 (centres unmarked),-5.62%
18,CCN(CC)S(=O)(=O)c1ccc(Cl)c(C(=O)Nc2cc(C)nn2-c2ccccc2)c1,-26.3%
19,CSc1nc2ccccc2cc1/C=C(\C#N)c1cccc(Cl)c1,8.2%
20,Cc1cc(S(=O)(=O)N2CCOCC2)ccc1NC(=O)c1ccc(F)cc1,1.32%
21,CCOc1ccc(CC2CC(=O)NC2=O)cc1 (centres unmarked),12.5%
22,C#CCOCCOCCOCCNc1nc(N2CCN(C(=O)[C@H](CCC(=O)O)n3cc(C(N)Cc4ccc(O)cc4)nn3)CC2)nc(N2CCN(C(=O)[C@H](Cc3cc4ccccc4[nH]3)n3cc(C(N)[C@H](C)CC)nn3)CC2)n1.Cl (some centres unmarked),5.43%
23,COc1ccc(Nc2cc(C)c3ccc(O)cc3n2)cc1,-58.4%

row,Compound,"hERG current change (%, negative = inhibition) at 10uM"
1,COc1ccc(N2CCN(C(=O)CCNC(=O)c3ccc(Br)cc3)CC2)cc1,-20.2%
2,Cc1csc(=O)n1CC(=O)OCC(=O)c1c(N)n(CC(C)C)c(=O)n(C)c1=O,-10.7%
3,Clc1ccc(/C=N/N2CCN(Cc3ccccc3Cl)CC2)cc1,14.9%
4,COC(=O)NCC(c1ccco1)N1CCN(c2ccc(F)cc2)CC1 (centres unmarked),-1.75%
5,COc1ccccc1NC(=O)/C=C/c1ccc2c(c1)OCO2,-8.32%
6,Cc1ccc(Oc2cc(NN3CCCCC3)c([N+](=O)[O-])cc2[N+](=O)[O-])c([N+](=O)[O-])c1,-10.3%
7,O=C(NCCCl)NNc1c(Cl)cc(Cl)cc1Cl,10.3%
8,Cc1nc2c(C)cccc2c2c1CCN2c1ccccc1F,-62.4%
9,COCCCn1c(C(=O)Nc2ccc3c(c2)OCO3)cc2c(=O)n3ccccc3nc21,8.51%
10,COCCNC(=O)CN1CCC(n2c(C)nc3cc(C(F)(F)F)ccc32)CC1,-25.6%
11,O=C(Nc1ccccc1Cl)c1cnccn1,2.9%
12,COc1cccc(NC(=O)CCNS(=O)(=O)c2cccc3nsnc23)c1,1.56%
13,O=C(c1ccc(CS(=O)Cc2ccc(Cl)cc2)o1)N1CCN(c2cccc(Cl)c2)CC1 (centres unmarked),-52.7%
14,Cl.O=C(c1ccco1)N1CCN(Cc2nnnn2CC2CCCO2)CC1 (centres unmarked),-3.16%
15,Cn1cnc(S(=O)(=O)N2CCN(C(c3ccc(F)cc3)c3ccc(F)cc3)CC2)c1,-7.05%
16,O=[N+]([O-])c1ccccc1/C=C/C=N/n1c(-c2ccc(Cl)cc2)n[nH]c1=S,17.5%
17,N/C(=N\OC(=O)c1cccc(C(F)(F)F)c1)c1cnccn1,16.7%
18,O=C(O)c1cc(-n2[nH]c(=O)c3ccccc3c2=O)ccc1Cl,21.3%
19,O=C1c2ccccc2C(=O)N1c1ncn[nH]1,11.3%
20,CN(Cc1ccccc1)CC(O)COc1ccc(CNCc2cccnc2)cc1 (centres unmarked),1.13%
21,CC(=O)N1CCc2cc(N=NC3=C(O)CCCC3=O)ccc21,9.61%
22,O=C(Nc1c(-c2ccccc2)nc2ncccn12)c1cc2ccccc2oc1=O,-12.2%
23,COc1ccc(-c2csc(-c3cccnc3)n2)cc1C,-3.79%

row,Compound,"hERG current change (%, negative = inhibition) at 10uM"
1,CCOC(=O)c1ncn2c1CN(C)C(=O)c1cc(F)ccc1-2,8.55%
2,O=C(Oc1ccc2ccc(=O)oc2c1)c1ccco1,-73.1%
3,O=C(c1cc([N+](=O)[O-])ccc1Cl)N1CCN(c2ccc(F)cc2)CC1,-27.9%
4,COc1ccc(CC(=O)N2CCN(c3ccccn3)CC2)cc1,7.79%
5,COCCn1cnnc1SCC(=O)Nc1sccc1C(N)=O,-2.66%
6,CC(C)=CCN1CCN(Cc2cn[nH]c2C2CCCCC2)CC1CCO (centres unmarked),0.0652%
7,COCC(=O)Nc1sc2c(c1C(=O)OC)CCCC2,-11.7%
8,CCc1cccc(NC(=O)C2CCN(S(=O)(=O)c3ccc4c(c3)CC(C)N4C(C)=O)CC2)c1 (centres unmarked),2.05%
9,Clc1c(-c2nnc3n2CCC3)sc2ccccc12,10.4%
10,CN1CCN(S(=O)(=O)c2cccc(C(=O)N3CCN(c4ccccc4F)CC3)c2)CC1,-0.195%
11,N#Cc1cc2c(=O)n3ccccc3nc2n(-c2ccc(Cl)cc2)c1=O,5.19%
12,O=c1c2ccccc2nc2n1CCO2,10.2%
13,O=C(NCCCO)C(=O)NCC(c1ccc2c(c1)OCO2)N1CCN(c2ccc(F)cc2)CC1 (centres unmarked),-41.4%
14,CCOC(=O)Nc1sc(C(=O)N(C)C)c(C)c1C(=O)OCC,5.73%
15,O=C(Cc1ccccc1)N1CCN(Cc2ccc([N+](=O)[O-])cc2)CC1,-63.4%
16,Cc1ccc2c(c1)nnn2C1CCN(C(=O)c2ccccc2F)CC1,-18.1%
17,O=C(CSc1ccc2nnc(-c3ccccc3)n2n1)NCc1ccco1,-72.2%
18,Cc1ccc2[nH]c(=O)c(CN(Cc3ccccc3)C(=S)NCCCN(C)C)cc2c1,-24.9%
19,COc1ccc(C(=O)Nc2ccnn2C2CCN(C(=O)c3cnsn3)CC2)cc1,-11.5%
20,c1ccc(-n2ncc3c2ncn2nc(-c4ccco4)nc32)cc1,13.3%
21,CC(C)C[C@H]1CN=C(Nc2ccccc2)N1CC1CCC(C(C)(C)C)CC1 (some centres unmarked),-78.3%
22,Cc1ccc(CNC(=O)c2cccnc2Cl)cc1,9.97%
23,COc1cc2c(cc1OC)C(C(=O)N1CCN(c3ccccc3)CC1)C(c1cccs1)N(C)C2=O (centres unmarked),-68.1%

row,Compound,"hERG current change (%, negative = inhibition) at 10uM"
1,O=C(c1ccc(COc2ccc(Cl)cc2)o1)N1CCN(Cc2ccc3c(c2)OCO3)CC1,-12.7%
2,CCN1CCN(C(CNS(=O)(=O)c2ccc(F)cc2)c2cccnc2)CC1 (centres unmarked),-20.5%
3,CCn1cc(C(=O)NCc2ccco2)c(=O)c2cc(S(=O)(=O)N3CCCCCC3)ccc21,-53.3%
4,C=CCNC(=S)N1CCC(C(=O)c2ccc(F)cc2)CC1,-44.4%
5,CCOCCCNC(=O)C1CCN(S(=O)(=O)c2ccc3nc4c(c(C(=O)O)c3c2)CCCCC4)CC1,49.4%
6,CCOc1ccc(CSC2=NCCN2)cc1[N+](=O)[O-].Cl,-83.5%
7,O=C(Nc1ccc(-c2noc(-c3cccs3)n2)cc1)c1cccnc1,-3.79%
8,Cc1ccc(C)c(Cn2nnc3c(=O)[nH]c(C(=O)Nc4ccc(F)cc4)nc32)c1,28.5%
9,O=C(COc1ccc2c3c(c(=O)oc2c1)CCC3)NC1CCCCC1,4.83%
10,Cc1cccc(N2CCN(C(=O)c3c(C)nn(Cc4ccccc4Cl)c3C)CC2)c1C,-0.851%
11,O=C(CCn1c(=O)oc2ccccc21)N1CCN(c2ccccc2F)CC1,-23.8%
12,O=C1C2CCCN2C(=O)N1CCCCN1CCN(c2cccc(C(F)(F)F)c2)CC1 (centres unmarked),-60.9%
13,CC(=O)N1CCN(CC(=O)Nc2ccc(C#N)c(Cl)c2)CC1,-71.7%
14,COc1cccc(CCNCc2c(F)cccc2F)c1.O=C(O)C(=O)O,-15.1%
15,O=C(NCc1ccccc1)N1CCC(Cc2ccccc2)CC1,10.5%
16,Cc1ccc2nc(N(CCCN(C)C)C(=O)c3ccc4ncsc4c3)sc2c1,-61.4%
17,CC(C(=O)N1CCc2ccccc21)N1CCN(Cc2ccc(Cl)cc2)CC1 (centres unmarked),-67%
18,Nc1ccc2c(c1)COC2=O,4.55%
19,COc1ccccc1C(=O)N(Cc1ccccc1)c1ccc(C)cc1,-2.96%
20,O=C1CCC(C(=O)NCCN2C(=O)S/C(=C\c3cccnc3)C2=O)=NN1,2.26%
21,COc1ccc(N2CCN(c3nc(=S)n(-c4ccccc4)c(C)c3C(C)=O)CC2)cc1,-9.97%
22,COC(=O)c1cn(NC(=O)Cn2nc([N+](=O)[O-])c(Cl)c2C)c(=O)c2ccccc12,18.6%
23,Cc1sc2nc(C(C)C)nc(SCC(=O)NCc3ccco3)c2c1C,2.82%
